# Screens deposited in PubChem by National Center for Advancing Translational Sciences (NCATS).
# CtBP-E1A inh: CtBP/E1A binding inhibition; AlphaScreen GST-E1A/His-CtBP binding, 1536-well; hits give low values; activity change, % (no concentration beside the values); 340,000 compounds, 0.49% hits; AID 651724; in the data active means activity change below about -65%; inconclusive means mostly about -30% to -63%; further: on the % scale 0 is the no-effect control and ±100 the full control effect
#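 Steps: dispense buffer (Tris pH 8.0, NaCl 300 mM, TCEP 1 mM, BSA, Tween 20); add 5X protein mix (GST-E1A, His-CtBP, 125 nM each); pin 23 nL compound; 2 h at 37 °C, dark; add 5X beads (50 ug/mL); 1 h; read.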
# TDP1 block: blocks human tyrosyl-DNA phosphodiesterase 1; Q9NUW8; recombinant TDP1, AlphaScreen DNA substrate cleavage; Potency, µM (series often up to 130 µM), inactives show at the top dose activity change, negative = inhibition, hits mostly inhibitors; 350,000 compounds, 0.28% hits; AID 485290; further: potency means the concentration at half of the fitted maximal effect; on the % scale 0 is the no-effect control and ±100 the full control effect; nearly all actives have a fitted effect of over 40% in size
#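 Recombinant human Tdp1 (E. coli-expressed, 1 nM final) preincubated with compounds 15 min at room temperature, then 5'-biotin/3'-phosphotyrosine-FITC DNA substrate (15 nM final) added for 5 min. AlphaScreen beads (10 ug/ml final) added 10 min; cleavage lowers signal.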
# JMJD2A Tudor inh: inhibitors of human JMJD2A Tudor domain. Potency, µM (doses to about 114 µM), without a hit: at the top dose activity change, negative = inhibition, actives largely listed as inhibitors. AlphaScreen JMJD2A-Tudor / H3K4me3 peptide binding. 390,000 compounds, 4.4% hits; further: potency means the concentration at half of the fitted maximal effect; on the % scale 0 is the no-effect control and ±100 the full control effect; nearly all actives have a fitted effect of over 50% in size
# BAZ2B inh: blocks human BAZ2B | 360,000 compounds, 4.4% hits | AlphaScreen BAZ2B-H3K14Ac peptide displacement | Potency, µM (top dose mostly 114 µM), for inactives: at the highest dose activity change, negative = inhibition, actives largely listed as inhibitors | AID 504333 | Q9UIF8; further: potency means the concentration at half of the fitted maximal effect; on the % scale 0 is the no-effect control and ±100 the full control effect; nearly all actives have a fitted effect of over 60% in size
#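 BAZ2B (50 nM) with biotin-H3(5-23)K14Ac peptide (50 nM) in PBS pH 7.4, 0.01% Tween-20, preformed 30 min, then compound 30 min at room temperature; top concentration 110uM. AlphaScreen streptavidin donor/nickel chelate acceptor beads (10 ug/mL final), 20 min dark, signal read.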
# HP1b binding inh: HP1-beta chromodomain-methylated histone interaction inhibition; P83916; AlphaScreen HP1-beta / biotin-H3K9me3 peptide binding; Potency, µM (series often up to 114 µM), inactives show top-dose activity change, negative = inhibition, usual class: inhibitors; 390,000 compounds, 0.56% hits; AID 540317; further: potency means the concentration at half of the fitted maximal effect; nearly all actives have a fitted effect of over 70% in size
# Target sequence (P83916 whole entry, looked up): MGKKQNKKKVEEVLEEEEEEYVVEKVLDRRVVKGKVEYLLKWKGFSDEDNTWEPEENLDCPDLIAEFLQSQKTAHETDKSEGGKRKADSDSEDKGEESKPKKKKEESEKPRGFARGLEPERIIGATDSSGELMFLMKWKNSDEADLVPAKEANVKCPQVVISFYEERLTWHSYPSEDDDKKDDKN
#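 AlphaScreen: HP1-beta (50 nM) preformed 30 min with biotin-H3(1-18)K9me3 peptide (50 nM) in PBS pH 7.4, 0.01% Tween-20. Compound added for 30 min at RT, then streptavidin donor/nickel chelate acceptor beads (10 ug/mL) for 30 min.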
# Six1-Eya2 inh: Six1/Eya2 interaction inhibition | activity change, % (test concentration not listed) | 360,000 compounds, 0.56% hits | AlphaScreen GST-Six1/His-Eya2 binding, biochemical; hits give low values | Q15475+O00167; in the data active means activity change below about -65%; inconclusive means mostly about -30% to -63%; further: on the % scale 0 is the no-effect control and ±100 the full control effect
#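 AlphaScreen with GST-Six1 and His-Eya2 (5X mix: 250 nM and 500 nM), glutathione donor and nickel acceptor beads; buffer 50 mM Tris pH 8.0, 300 mM NaCl, 1 mM TCEP; 1 h at 37 C in the dark.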
# * = called active by the depositor; ? = inconclusive; . = no result shown; [ ] = remark or other dose. Sampled rows, rich in hits. Any-hit rate of the full collection: about 5.3%. Unless noted, the call rests on the fitted dose curve; in most records, active means well fitted inhibition curve with a large enough effect; inconclusive means small, poorly fitted or top-dose-only effect; inactive means no such curve, though single readings can be large or run the other way.
SMILES,CtBP-E1A inh,TDP1 block,JMJD2A Tudor inh,BAZ2B inh,HP1b binding inh,Six1-Eya2 inh
CCCC(=O)NC(c1ccc(Cl)cc1Cl)c1ccc2cccnc2c1O (stereo unspecified),-73*,.,-19%,-2%,44%,?
CN1CCN(C(=O)CCCN2C(=O)/C(=C/c3ccccc3)SC2=S)CC1,-11,0%,?,?,-38%,6
CCn1c(=S)[nH]c2cc(C(=O)OC)ccc2c1=O,0,2%,-20%,-23%,36%,2
O=C(NC(=S)Nc1ccccn1)c1cccc([N+](=O)[O-])c1,-74*,2%,-19%,?,21%,?
O=c1cc2c(nn1Cc1cccc([N+](=O)[O-])c1)-c1ccccc1CC2,-7,4%,-32%,?,14%,-7
Cc1ccc2oc3c(c(=O)c2c1)C(c1cccc(O)c1)N(Cc1ccccc1Cl)C3=O (stereo unspecified),.,4%,-15%,0%[57.1 µM],5%,.
COCCNC(=S)N1CCC(c2nc(-c3ccc(N(C)C)cc3)no2)CC1,-12,-2%,?,56µM*,-33%,-14
CSc1ccccc1OCc1cc(C(=O)N(C)CCn2nc(C)cc2C)no1,-11,3%,13µM*,?,-4%,-2
Cc1oc2ncnc(N3CCCCC3)c2c1C(=O)NCC1CCN(Cc2ccccc2F)CC1,.,-1%,-12%,0%[57.1 µM],2%,.
OC(CNCC1COc2ccccc2O1)COCc1cccs1 (stereo unspecified),3,5%,1.6µM*,89µM*,-51%,3
CC(=O)c1ccc(NC(=O)Cn2ncc3c(C)n(Cc4ccc(F)cc4)c(C)c3c2=O)cc1,.,0%,-26%,2%,-2%,.
Clc1ccc(N2CCN(/N=C/c3ccncc3)CC2)cc1,6,-1%,-18%,-19%,10%,-8
COc1cc(/C=N/NC(=O)c2ccncc2)ccc1OCC(=O)Nc1ccccc1,-5,8%,-4%,0%,23%,-24
Cc1cc(Cl)c(OCCCNC2CCCC2)c(Br)c1,2,.,22µM*,?,-37%,1
O=C1NCN(c2ccccc2)C12CCN(CCCC(c1ccc(F)cc1)c1ccc(F)cc1)CC2,-22,6%[56.1 µM],40µM*,?,-31%,0
Cc1cc2c(s1)c1cnn(Cc3ccc(C)c(F)c3)c(=O)c1n2C,.,.,-32%,.,.,.
C/C(=N/Nc1ccnc2cc(Cl)ccc12)c1ccc(O)cc1,5,7%,?,45µM*,-13%,7
Oc1ccc(Br)cc1/C=N/N1CCN(Cc2cccc3ccccc23)CC1,.,-1%,?,-39%,-2%,-3
COc1ccccc1NC(=O)c1ccccc1NC(=O)c1ccccn1,-8,2%[0.505 µM],-9%,3%,13%,-3
O=C(NCc1ccc(Cl)cc1)C1CCN(C(=O)Cc2ccccc2)CC1,-1,4%[56.1 µM],-5%,50µM*,33%,-3
Cn1c(SCc2n[nH]c(=S)n2-c2ccccc2)nnc1-c1ccccc1,-1,-5%,18µM*,-1%,31%,0
COc1ccc(S(=O)(=O)NCCSCc2ccco2)cc1,-4,3%,-30%,50µM*,0%,-1
CS(=O)(=O)c1ccc(-c2nnc(NC(=O)c3ccc(S(=O)(=O)N4CCCC4)cc3)o2)cc1,-9,.,-25%,?,43%,-18
COc1ccc(NC(=O)CN2C(=O)CCc3cc(S(=O)(=O)N4CCOCC4)ccc32)c(OC)c1,.,4%,-31%,?,10%,.
CCN(CC)S(=O)(=O)c1cccc(C(=O)NCC(c2ccccc2)N(C)C)c1 (stereo unspecified),0,3%,-7%,.,13%,1
SMILES,CtBP-E1A inh,TDP1 block,JMJD2A Tudor inh,BAZ2B inh,HP1b binding inh,Six1-Eya2 inh
Nc1c(-c2nc(-c3cccs3)no2)nnn1-c1ccccc1Cl,.,5%,-5%,-2%,38%,.
COc1cccc2cc(-c3nc4sc5c(c4c(=O)[nH]3)CCC(C(C)(C)C)C5)c(=O)oc12 (stereo unspecified),.,3%,-2%,-37%,20%,.
Cc1cccc(-c2noc(-c3ccc(NC4CCCC4)c([N+](=O)[O-])c3)n2)c1,.,6%,-10%,-27%,42%,.
O=C(CCn1c(=O)c2cccn2c2cccnc21)NCc1ccccc1Br,.,5%,7%,-2%,38%,.
O=C(Nc1ccc(N2CCCC2)cc1)c1ccccc1[N+](=O)[O-],.,.,-7%,-38%,25%,-3
O=C1CCC(=O)N1OCCCOc1ccc(Br)cc1Cl,7,0%,10%,0%,69%,0
O=C(CNC(=O)c1cccs1)N/N=C/c1ccc(O)cc1O,?,-1%,-2%[57.1 µM],-27%,35%,-86*
COC(=O)C(c1ccccc1Cl)N1CCc2sccc2C1 (stereo unspecified),.,6%,.,.,.,.
Cc1ccc(NS(=O)(=O)c2ccc3c(c2)C(Cl)(Cl)C(=O)N3)cc1C,.,4%,-31%,.,.,.
C/C=C\C=C/C(=O)Nc1cccc(C2=NOC3(C2)C[C@@H](C(N)=O)N(C(=O)/C=C/C=C\C)C3)c1 (stereo partly specified),3,20µM*,50µM*,79µM*,?,-28
COc1ccccc1C=NNc1ccc([N+](=O)[O-])cn1,7,.,-16%,.,18%,2
COc1cccc(NC(CNS(=O)(=O)c2ccc(Cl)cc2)c2ccccc2)c1 (stereo unspecified),.,8%,-34%,-4%,34%,.
CC(C)(C)CC(=O)Nc1nnc2n1CCS2,.,8%,-8%,-4%,14%[57 µM],.
CCOC(=O)C1CCCN(CC(=O)N2CCCc3c2c(=O)oc2ccc(OCc4ccccc4)cc32)C1 (stereo unspecified),.,.,40µM*,-23%,8%,.
COc1cc([N+](=O)[O-])ccc1-c1ccc(/C=C2\C(=O)ON=C2c2ccccc2)o1,.,.,?,.,-28%[57 µM],-7
Cc1c(C)c2c(OCC(=O)NCC(=O)NCC(=O)O)cc3c(c2oc1=O)CCC(C)(C)O3,?,.,20µM*,2%,17%,?
CCCCC(CC)CN=C(N)NC(N)=NCCCCCCN=C(N)NC(N)=NCC(CC)CCCC (stereo unspecified),-6,6%,79µM*,3%,33%,2
CCC(C)Sc1cc(-c2nc3ccc(C)cn3c2NCc2ccccc2)ccc1OC (stereo unspecified),.,.,56µM*,.,?,-23
COc1ccccc1OCC(=O)NCc1ccco1,5,-1%,1%,-14%,28%,0
CCOc1ccccc1C(=O)NCc1ccc2c(c1)CCN2C(C)=O,.,1%,-13%,-1%,30%,.
CCOc1cc(CN2CCc3c([nH]c4ccccc34)C2)ccc1OC,4,.,3.2µM*,50µM*,?,-26
COc1ccc(N=NC2C(=O)N(c3ccccc3)N=C2C)cc1 (stereo unspecified),?,.,7.9µM*,1.6µM*,7.1µM*,-73*
CCOc1ccc(OC(=O)c2cn(-c3ccc(C)cc3)c(=O)c3ccccc23)cc1,.,7%,50µM*,1%,25%[57 µM],.
CCC(=O)NC(c1ccco1)c1cc(Cl)c2c(c1O)NCCC2 (stereo unspecified),.,.,56µM*,.,.,.
